Compound activity (PubChem)
Most compounds without a hit are left out; they make up all but 3.1% or so of the library.
uPA generation = qHTS for Inhibitors of Cell Surface uPA Generation. cell surface uPA generation assay, qHTS. Potency, µM (top dose mostly 38.3 µM), inactives show top-dose activity change, negative = inhibition, most hits filed as inhibitors. 0.31% of 330,000 active. AID 540303, 2011; active means well fitted inhibition curve with a large enough effect; inconclusive means small, poorly fitted or top-dose-only effect; inactive means no such curve, though single readings can be large or run the other way; tested in mouse RAW 264.7 cells; further: potency means the concentration at half of the fitted maximal effect; on the % scale 0 is the no-effect control and ±100 the full control effect; nearly all actives have a fitted effect of over 55% in size
DRD3 agonist = qHTS of D3 Dopamine Receptor Agonist: qHTS; D(3) dopamine receptor (Homo sapiens), P35462; D3R DiscoveRx beta-arrestin cells, luminescence, 90 min; max activation, %; 0.58% of 410,000 active; AID 652048, 2013; in the data active means max activation above about 30%; further: 0% is about no effect
Target sequence (P35462 whole entry, looked up): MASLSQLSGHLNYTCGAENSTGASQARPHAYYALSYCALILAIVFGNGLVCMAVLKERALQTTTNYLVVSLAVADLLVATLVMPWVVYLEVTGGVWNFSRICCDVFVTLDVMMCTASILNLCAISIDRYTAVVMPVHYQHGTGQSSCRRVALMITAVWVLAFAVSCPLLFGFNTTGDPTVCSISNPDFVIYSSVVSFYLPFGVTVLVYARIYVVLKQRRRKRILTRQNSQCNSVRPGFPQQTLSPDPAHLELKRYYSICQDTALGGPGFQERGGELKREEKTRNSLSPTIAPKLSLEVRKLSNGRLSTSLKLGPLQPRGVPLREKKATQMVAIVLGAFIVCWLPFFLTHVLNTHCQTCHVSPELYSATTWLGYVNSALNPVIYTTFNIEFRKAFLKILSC
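Cells at 1500/well, incubated overnight, then treated with pinned compounds (dopamine as control) for 90 min at 37 degrees C. DiscoveRx reagent added for 30 - 60 minutes at room temperature; luminescence read.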
D3 antag = qHTS of D3 Dopamine Receptor Antagonist: qHTS; D3R cells, DiscoveRx beta-arrestin luminescence, antagonist mode; hits give low values; max response, negative = inhibition, %; 2.5% of 360,000 active; in the data active means max response below about -50%; inconclusive means no clear call, values can overlap the other calls; further: on the % scale 0 is the no-effect control and ±100 the full control effect
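Cells plated overnight at 1500 cells/well, then exposed to library compounds with dopamine controls for 90 minutes at 37 degrees C. DiscoveRx reagent added for 30–60 minutes at room temperature; luminescence read, quantitative HTS format.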
RGS4 inhibitor = Inhibitors of Regulator of G Protein Signaling (RGS) 4: qHTS. Regulator of G-protein signaling 4 (Homo sapiens), P49798. Transcreener GDP fluorescence polarization, RGS4-accelerated GTP hydrolysis. Potency, µM (top dose mostly 114 µM), for the others: at the highest dose activity change, negative = inhibition, hits mostly inhibitors. 0.039% of 390,000 active; active means well fitted inhibition curve with a large enough effect; inconclusive means small, poorly fitted or top-dose-only effect; inactive means no such curve, though single readings can be large or run the other way; further: potency means the concentration at half of the fitted maximal effect; on the % scale 0 is the no-effect control and ±100 the full control effect; nearly all actives have a fitted effect of over 75% in size
Target sequence (P49798 whole entry, looked up): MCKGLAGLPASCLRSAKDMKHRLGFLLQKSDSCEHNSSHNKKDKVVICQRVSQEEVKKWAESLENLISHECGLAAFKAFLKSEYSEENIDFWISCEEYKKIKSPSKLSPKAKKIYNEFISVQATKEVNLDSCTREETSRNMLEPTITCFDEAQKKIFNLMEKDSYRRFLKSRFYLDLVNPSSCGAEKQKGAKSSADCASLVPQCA
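MLSMR compounds (23 nl, pin-transferred) preincubated 10 min at room temperature with a 500nM (2x) first reagent, then RGS4 at 900nM (2x) plus Transcreener GDP mix added; fluorescence polarization (620/688 nm) read before and after 90 min at 30 °C.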
An asterisk follows results filed as active; ? = inconclusive; · = no result given; ! = a repeat was not active; [ ] = dose if it differs, or a comment.

SMILES	uPA generation	DRD3 agonist	D3 antag	RGS4 inhibitor
CCCCn1nnnc1C(c1ccccc1OC(F)(F)F)N1CCN(C/C=C/c2ccccc2)CC1 (configuration not stated)	·	-11	-59*	·
Cc1ccc(NC(=O)C2CCN(S(=O)(=O)c3c(C)noc3C)CC2)cc1	·	-7	·	?
CCc1cccc(C)c1NC(=O)Cn1ccn(-c2cccc(OC)c2)c(=O)c1=O	·	6	·	10%
CC(=O)Nc1c(I)cc(I)c(C(=O)O)c1I	·	66*	·	·
CC(=O)N1CCc2cc(Br)cc(S(=O)(=O)N3CCC(C)CC3)c21	·	8	·	16%
COc1ccccc1CNC(=O)c1cc(S(=O)(=O)N2CCCC(C)C2)cn1C (configuration not stated)	·	7	·	-14%
COc1ccc(C(=O)Nc2nc3c(s2)CCc2cc(OC)ccc2-3)cc1	·	-20	·	?
Clc1ccc(Nc2ncnc3c2cnn3-c2ccccc2)cc1	8%	4	4	-11%
c1ccc(-c2ccccc2OCCOCCN2CCCCC2)cc1	-4%	-28	?	15%
COc1ccc(CCNC(=O)CCN2C(=O)COc3ccc(C)cc32)cc1OC	1%	-3	-65*	5%
CCN1CCN(C(=O)/C=C/c2ccc(C)cc2)CC1	-4%	-7	-2	8%
CCN(C(=O)CSc1ncc2c(n1)-c1cc(Cl)ccc1N(Cc1ccccc1)S2(=O)=O)c1cccc(C)c1	·	1	·	2%
Cc1oc(=O)c(NC(=O)c2ccccc2)cc1C(N)=O	3%	0	15	-15%
COc1cccc(-n2c(C)c3c(OC)cccc(=O)c3c2C)c1	-2%	-9	-26	-3%
c1ccc(-c2nc(-n3ccnc3)nc(-n3ccnc3)n2)cc1	-12%	5	28	-13%
COc1cc(/C=C(/C#N)C(=O)Nc2ccccc2)ccc1OCc1ccc(C(=O)O)cc1	-10%	-2	2	-25%
Cc1ccc(NC(=O)c2ccc(NCCN)c([N+](=O)[O-])c2)cc1	-4%	-6	-9	-17%
Cc1ccc2oc(/N=C(\N)NC(=O)C3CC3)nc2c1	?	-3	-10	1%
COc1ccccc1N=Cc1nc(-c2ccccc2)oc1OC(C)=O	-4%	1	-56*	-15%
Cn1c(C=O)c(C#CC(C)(C)O)c2ccccc21	-4%	12	17	10%
S=C1NCCc2ccccc2C1c1ccccc1 (configuration not stated)	7%	5	?	6%
CNCCOc1ccccc1OC(C)C	-2%	-17	-79*	8%
CNc1c(C(=O)O)ccc2c1C(=O)c1ccccc1C2=O	-2%	-45	-74*	-17%
COc1ccc(C)cc1NC(=O)C1CCN(S(=O)(=O)c2c(C)noc2C)CC1	2%	40*	3	3%
COc1ccc(-c2nc3c(C#N)c[nH]n3c2NC2CCCC2)cc1	·	50*	·	11%
SMILES	uPA generation	DRD3 agonist	D3 antag	RGS4 inhibitor
CCCCn1nnnc1C(c1ccnc2ccccc12)N1CCN(C/C=C/c2ccccc2)CC1 (configuration not stated)	·	-18	-24	·
COc1cc(C(CCN2CCCC(C)C2)c2c(OC)cc(OC)c3c2OC(=O)CC3c2ccc(N(C)C)cc2)cc(OC)c1OC (configuration not stated)	-1%	-22	-59*	-5%
O=c1cc(CSc2ccccc2)[nH]c(=S)[nH]1	-5%	-9	-95*	-3%
O=C(N/N=C/c1ccccc1F)NC12CC3CC(CC(C3)C1)C2	-2%	-9	-5	-18%
COC(=O)C1CCN(Cc2cc(=O)oc3cc(C)c(Cl)cc23)CC1	-3%	95*	4	-3%
CC(=O)c1cccc(OCC(O)CNCC2COc3ccccc3O2)c1 (configuration not stated)	0%	37*	-51*	-6%
O=c1[nH]c2ccc(Cl)cc2c(-c2ccccc2)c1CN1CCOCC1	-17%	-18	-58*	-5%
CSCCC(NC(=O)c1cccc(S(=O)(=O)N2CCN(C(C)=O)CC2)c1)c1nc2ccccc2[nH]1 (configuration not stated)	-5%	7	0	30%
CCOC(=O)C1(CCc2ccccc2)CCN(Cc2ccc(O)cc2)CC1	?	-23	-57*	32%
O=C(Nc1ccccc1)C(Cc1ccccc1)N1Cc2ccccc2C1=O (configuration not stated)	·	-14	·	3%
CCCC(=O)Nc1nnc(SCc2cc(=O)n3ccccc3n2)s1	·	-27	·	-14%
COc1c(F)c(F)c(C(=O)Nc2ccc3oc(-c4ccncc4)nc3c2)c(F)c1F	6%	7	15	-56%
COc1ccccc1-c1nnc(NC(C)=O)s1	-4%	-5	-88*	30%
O=C1C(Cl)=C(Nc2ccccc2)C(=O)c2ccccc21	15%	-49	-74*	4%
O=C(NCCc1ccccc1)c1[nH]c(C(F)(F)F)nc1-c1ccccc1	·	8	10	·
N#Cc1c([N+](=O)[O-])cc([N+](=O)[O-])cc1S(=O)(=O)Cc1ccccc1	-10%	-14	-102*	?
C#CCNC(=O)C[C@@H]1C[C@@]2(C(=O)OC)CC(C)(C)CC=C2N(Cc2ccccc2)C1=O	·	2	-21	·
Cc1c(Cl)c(-c2n[nH]c(=S)n2-c2ccc(F)cc2)nn1C	3%	-4	-66*	16%
O=C(O)[C@@H]1[C@H]2C[C@H]3c4[nH]c5ccccc5c4CCN3C[C@@H]2CC[C@@H]1O	12%	-71	-61*	-25%
O=C(Cc1cccs1)NCCS(=O)(=O)N1CCN(c2ccccc2F)CC1	3.2µM*	8	-17	28%
NC(Cc1ccc(Cl)cc1)c1csc(Nc2ccc(C(F)(F)F)cn2)n1 (configuration not stated)	·	10	-14	·
CCOc1ccc(CN2CCN(Cc3cnn(CC)c3C)CC2CCO)cc1 (configuration not stated)	0%	2	3	3%
C(=C\c1ccco1)/c1nc2ccccc2[nH]1	7.1µM*	-1	1	-40%
CN1Cc2c(N)cccc2C(c2ccccc2)C1 (configuration not stated)	12%	-21	-63*!	?
Cc1cc(NCc2ccccc2)c2ccccc2n1	-28%	-7	4	-14%
O=C(NCc1ccccc1CN1CCCC1)c1ccc(Cl)c(S(=O)(=O)N2CCCC2)c1	-29%	-31	-50*	23%
COc1ccc(C2=CC(=O)N(Nc3ccccc3)C2=O)cc1	-16%	-13	-62*	-84%
CCC[n+]1c2ccccc2cc2ccccc21	-16%	-17	?	?
